GCN5L2 inh = qHTS Assay for Inhibitors of GCN5L2; GCN5L2 HAT assay, ThioGlo1 CoA-SH fluorescence; Histone acetyltransferase KAT2A (Homo sapiens), Q92830; AID 504327, 2011; 390,000 tested, 0.21% active; Potency, µM (series often up to 58.9 µM), inactives show at the top dose activity change, negative = inhibition, usual class: inhibitors
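Titration-based screen in which CoA formation is detected via maleimide probe ThioGlo1 (50uM) turning fluorescent on thiol reaction; substrates H3(1-25) 75uM and acetyl-CoA 70uM, GCN5L2 20nM, 20 min incubation at room temperature.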
VDR inh = Inhibitors of the vitamin D receptor (VDR): qHTS. Vitamin D3 receptor (Homo sapiens), P11473. VDR-SRC2-3 peptide fluorescence polarization, 2 h. Potency, µM, inactives show max response, negative = inhibition, actives largely listed as inhibitors. 400,000 tested, 0.93% active
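FP read-out; VDR + SRC2-3 coactivator peptide; 23 nl compound by pintool; 2 h RT incubation; reagents held at 4 deg C, protected from light.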
DT40 TDP1 CPT = qHTS for Inhibitors of human tyrosyl-DNA phosphodiesterase 1 (TDP1): qHTS in cells in presence of CPT | chicken DT40 Tdp1-/-;hTDP1 cells + 20 nM CPT, ATP luminescence, 48 h | Potency, µM (highest dose often 46.2 µM), for inactives: at the top dose activity change, negative = growth inhibition, usual class: inhibitors | 420,000 tested, 12% active | AID 686979, 2013; also: nearly all actives have a fitted effect of over 55% in size
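Chicken DT40 Tdp1-/- cells stably complemented with human TDP1 were seeded at 400 cells/well in medium containing 20 nM camptothecin, exposed to pin-transferred compounds, and grown at 37 °C for at least 48 hr. Viability was read as ATP luminescence.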
PLK1 PBD block = qHTS for Inhibitors of PLK1-PDB (polo-like kinase 1 - polo-box domain): Primary Screen | Serine/threonine-protein kinase PLK1 (Homo sapiens), P53350 | Plk1 PBD binding of FITC phosphopeptide, fluorescence polarization | Potency, µM, without a hit: max response, negative = inhibition, hits mostly inhibitors | 360,000 tested, 2.8% active | AID 720504, 2013; also: series mostly up to about 57 µM; nearly all actives have a fitted effect of over 65% in size
DT40 TDP1 no CPT = qHTS for Inhibitors of human tyrosyl-DNA phosphodiesterase 1 (TDP1): qHTS in cells in absence of CPT; Potency, µM (doses to about 46.2 µM), without a hit: top-dose activity change, negative = growth inhibition, actives largely listed as inhibitors; DT40 Tdp1-/- hTDP1 cells, no CPT, ATP luminescence, 48 h; AID 686978, 2013; 420,000 tested, 15% active; also: nearly all actives have a fitted effect of over 55% in size
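Growth of hTDP1-complemented DT40 Tdp1-knockout cells is measured by ATP luminescence after at least 48 hr compound exposure at 37 °C, with DMSO substituting for the 20 nM CPT used in the parallel screen.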
TDP1 inh = qHTS Assay for Inhibitors of Tyrosyl-DNA Phosphodiesterase (TDP1). Potency, µM (series often up to 130 µM), without a hit: at the top dose activity change, negative = inhibition, usual class: inhibitors. 350,000 tested, 0.28% active. AID 485290, 2010. recombinant TDP1, AlphaScreen DNA substrate cleavage; also: nearly all actives have a fitted effect of over 40% in size
Target sequence (Q9NUW8 whole entry, looked up): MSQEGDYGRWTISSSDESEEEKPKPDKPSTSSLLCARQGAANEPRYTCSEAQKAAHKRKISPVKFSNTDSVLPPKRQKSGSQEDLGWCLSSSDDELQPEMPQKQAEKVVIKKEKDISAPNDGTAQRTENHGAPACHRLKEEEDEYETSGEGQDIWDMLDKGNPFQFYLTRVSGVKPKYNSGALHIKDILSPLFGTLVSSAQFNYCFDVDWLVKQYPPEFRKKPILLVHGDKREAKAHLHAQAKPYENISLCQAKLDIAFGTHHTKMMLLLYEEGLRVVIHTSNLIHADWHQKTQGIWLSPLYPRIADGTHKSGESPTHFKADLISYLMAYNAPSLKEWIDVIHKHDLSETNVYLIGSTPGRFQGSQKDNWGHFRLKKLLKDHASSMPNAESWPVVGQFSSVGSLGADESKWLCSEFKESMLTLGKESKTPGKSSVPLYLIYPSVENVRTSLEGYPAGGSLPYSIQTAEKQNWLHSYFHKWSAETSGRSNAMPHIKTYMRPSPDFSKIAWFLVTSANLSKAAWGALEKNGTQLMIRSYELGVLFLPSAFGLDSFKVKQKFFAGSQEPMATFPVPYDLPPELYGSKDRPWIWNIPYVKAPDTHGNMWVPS
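Tdp1 1 nM final; 15 min RT w/ cpd; substrate 15 nM, 5 min; beads 10 ug/ml, 10 min; AlphaScreen read. Neg ctrl: no enzyme.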
The depositor's hits bear a star; ? = inconclusive; nt = no result given; [ ] = another dose, or the depositor's remark. A selection: hits, their analogues and other compounds. The true share with any hit is near 18%. Calls follow the shape of the dose curve; as a rule, active = well fitted curve in the direction sought with a large enough effect; inconclusive = small, poorly fitted or top-dose-only effect, or another doubt; inactive = no such curve, though single readings can be large; an effect the other way counts as inactive or inconclusive. % is scaled to controls: 0 for no effect and ±100 for the full control effect; potency is read from the fitted curve at half-maximal effect.

SMILES	GCN5L2 inh	VDR inh	DT40 TDP1 CPT	PLK1 PBD block	DT40 TDP1 no CPT	TDP1 inh
CCOC(=O)N1CCN(S(=O)(=O)/C=C/c2ccccc2)CC1	-4.6%	-7.8%	-25.6%	-5.7%	-11.9%	0.0%
CCCCn1c(Oc2cccc(C(=O)OC)c2)nc2c1c(=O)n(C)c(=O)n2C	0.4%	13.6%	-15.1%	nt	2.8%	9.3%
CC(C)NC(=O)C1CCC(Cn2c(=O)c3sccc3n(CC(=O)N3CCCC3)c2=O)CC1 (centres undefined)	-8.5%	-3.0%	-2.5%	nt	4.7%	5.8%
C[C@]12c3[nH]c4ccc(Cl)cc4c3CCN1C(=O)[C@@H](CC(=O)NCc1cccc(C(F)(F)F)c1)C[C@@H]2C(=O)N1CCCCC1	-16.8%	-21.6%	?	-7.0%	20.6µM*	1.0%[56.1 µM]
COc1ccc(C(=O)N2CCN(c3ccccn3)CC2)cc1	0.0%	-2.9%	-3.4%	-9.1%	-7.9%	1.8%
COc1ccc(Cl)cc1NC(=O)CN(C)C(=O)c1ccc(N2CCCCCC2)c([N+](=O)[O-])c1	-11.6%	3.0%	16.4µM*	-5.5%	23.1µM*	3.8%
COCC(C)n1c(SCC(=O)N2CCc3ccccc3C2)nc2ccccc2c1=O (centres undefined)	-0.4%	-17.6%	2.31µM*	-13.3%	1.84µM*	8.5%
CCc1ccccc1NC(=O)c1ccc2nc(N3CCOCC3)sc2c1	-4.7%	-12.1%	-24.0%	-16.7%	-23.0%	nt
C[C@H](O)C(=O)Nc1c(I)c(C(=O)NC(CO)CO)c(I)c(C(=O)NC(CO)CO)c1I	-4.7%[21.4 µM]	-2.9%	4.0%[21.1 µM]	nt	-27.3%[21.1 µM]	2.2%[56.1 µM]
Cc1nnc(SCC(=O)Nc2cc(-c3cc(C)c(C)cc3C)nn2-c2ccccc2)s1	-6.2%	-6.2%	20.6µM*	3.9%	11.6µM*	3.2%
O=C(c1ccncc1)N1CCC2(CCCN(c3ccncc3)C2)CC1	-12.5%	-2.2%	7.8%	nt	-18.3%	nt
CCCCCCn1c(SCCCC)nc2c1c(=O)[nH]c(=O)n2C	-19.7%	7.4%	-12.9%	-6.5%	?	1.1%
Cc1csc(-c2nc3ccccc3n2C(C(=O)Nc2c(C)cccc2C)C2CC2)c1 (centres undefined)	nt	nt	?	-1.0%	?	nt
O=C(NCCc1ccc(Cl)cc1)c1cc(S(=O)(=O)N2CCCCC2)c[nH]1	-3.4%	-8.4%	23.1µM*	3.3%	9.2µM*	nt
COc1cc2c(cc1OC)C(CCc1ccccc1)=NCC2	-1.9%	12.9%	?	-5.2%	16.4µM*	nt
Cc1cccc(-c2cc(C(=O)NCc3ccccn3)c3ccccc3n2)c1	50.6%	10.3%	16.4µM*	0.3%	13µM*	4.1%
Cc1ccc(OCCNC(=O)c2ccccc2SCC(=O)N2CCCC2)cc1	4.3%	-10.6%	?	-0.8%	?	1.7%
CCCC(=O)Nc1ccc(NC(=O)CCc2ccccc2)cn1	-2.0%	-17.2%	16.4µM*	2.99µM*	16.4µM*	2.1%
COc1ccc(NS(=O)(=O)c2ccc3c(c2)CC(C)N3C(C)=O)c(OC)c1 (centres undefined)	-6.2%	8.3%	18.4µM*	nt	20.6µM*	-1.2%
CCOC(=O)c1cnc2c(ccc3ccccc32)c1Nc1ccc(OC)c(OC)c1	-12.2%	7.0%	4.61µM*	nt	4.61µM*	nt
O=C(Nc1cccc(C(F)(F)F)c1)c1csc([C@H]2C[C@H](O)[C@@H](CO)O2)n1	nt	nt	?	-13.1%	?	nt
COc1ccc(-c2cc(C(=O)O)c3c(C)nn(-c4ccccn4)c3n2)cc1	?	-0.4%	-0.3%	-1.8%	0.1%	-9.8%
CC(=O)Nc1ccc(SCCCC(=O)c2ccccc2)cc1	-5.0%	-18.9%	?	13.4µM*	-27.0%	6.0%
Cc1cc(Cn2nc(C(=O)NCC3CC3)cc2-c2ccccc2)on1	-8.6%	-1.9%	-76.7%	-7.1%	?	-3.5%
Cc1ccc(-n2nc(C)c3c(C)c(CCC(=O)NCCCOC(C)C)c(C)nc32)cc1	2.4%	25.3%	23.1µM*	-12.4%	?	nt
SMILES	GCN5L2 inh	VDR inh	DT40 TDP1 CPT	PLK1 PBD block	DT40 TDP1 no CPT	TDP1 inh
CC(C)(C#N)NC(=O)C(=O)c1c(-c2ccccc2)cc2ccccn12	-6.8%	5.8%	4.7%	-3.1%	-0.8%	nt
CC(C)(C)OC(=O)n1cccc1/C=C1\c2ccccc2C(=O)N1c1ccccc1	nt	-10.8%	20.6µM*	-12.9%	?	nt
CN1CCN(CCOc2ccc(Cc3ccccc3)cc2)CC1	-1.4%	-6.8%	?	3.5%	4.61µM*	nt
Oc1ccc(C=NC2CCCCC2)c(O)c1	-0.7%	16.4%	13.8%	-27.7%	-12.0%	3.0%
CC(=O)Nc1cccc(-c2ccnc3c2CC(C(=O)Nc2ccc(Cl)cc2)O3)c1 (centres undefined)	nt	nt	16.4µM*	1.2%	16.4µM*	nt
NC(Cc1ccc(Cl)cc1)c1csc(Nc2nccc(C(F)(F)F)n2)n1 (centres undefined)	nt	nt	?	-5.2%	?	nt
O=C(CCS(=O)(=O)c1ccccc1)Nc1ccc2c(c1)OCO2	-6.2%	-1.3%	12.6%	?	-1.3%	nt
CCc1ccccc1N(C)C(=O)Nc1cn(CC(C)C)c(=O)c2ccccc12	18.8%	9.4%	14.6µM*	nt	23.1µM*	0.0%
COc1cccc(-c2cn3c(n2)sc2cc(C(=O)NCCc4ccc(OC)c(OC)c4)ccc23)c1	-7.6%	7.6%	4.61µM*	nt	2.31µM*	2.6%
